Experimental findings from the supplement of paper PMC10127200 are described below.

Holding throughout (assay): Euclidean distance of Cell Painting phenotypic profile (signed KS, 77 features) to DMSO centroid (dimensionless distance); 5 or 10 uM (library dependent); higher = stronger phenotypic change vs DMSO (phenoactivity)
Conditions in all cases: 48 h

The test system of assay [1] is 786-O. The method, boiled down:
(§1)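 At 10 or 5 uM, as set by the library, and 0.1% DMSO final, compounds were applied for 48 h to five cancer lines and one healthy fibroblast line. Stained cells were imaged confocally at 20X in 9 fields per well, and Harmony extracted 77 features scored as signed Kolmogorov-Smirnov statistics against vehicle wells on the same plate. Profiles underwent plate-position correction, correlation weighting and replicate averaging at the top dose. Phenoactivity is the Euclidean distance from each such profile to the median vehicle profile.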

For assay [2], the system named is A549. The method in brief:
as §1

Assay [3] has as its system DU145. The method in brief: as §1
Assay [4] relates to FB. The method in brief:
as §1

The test system of assay [5] is HEPG2. The method in brief: as §1
Assay [6] has as its system OVCAR4. The method, boiled down: as §1

Structures are written as SMILES. Structures can show the parent of a compound that is named as a salt.

For `COC(=O)[C@]12CCC(C)(C)C[C@H]1[C@H]1C(=O)C=C3[C@@]4(C)C=C(C#N)C(=O)C(C)(C)[C@@H]4CC[C@@]3(C)[C@]1(C)CC2` [Bardoxolone Methyl], the Euclidean distance is 5.4 in assay [1]; 5.71 in assay [2]; 5.63 in assay [3]; 2.1 in assay [4]; 4.01 in assay [5]; 6.33 in assay [6].
Regarding `CCC(CC)CC1(C(=O)Nc2ccccc2SC(=O)C(C)C)CCCCC1`, the Euclidean distance in assay [1] turned out to be 1.26; in assay [2], 1.07; in assay [3], 0.832; in assay [4] it was 1; in assay [5] it was 0.428; in assay [6], 0.986.
As to `Clc1ccc(CCCOCCCN2CCCCC2)cc1` [Pitolisant hydrochloride], the Euclidean distance came to 0.716 in assay [1]; 0.836 in assay [2]; 0.816 in assay [3]; 0.98 in assay [4]; 0.955 in assay [5]; 0.758 in assay [6].
Turning to `Cc1coc2c1C(=O)C(=O)c1c-2ccc2c1CCCC2(C)C` [Tanshinone IIA], the Euclidean distance in assay [1] worked out at 1.26; in assay [2], 2.73; in assay [3] it was 0.982; in assay [4], 1.04; in assay [5] it was 1.54; in assay [6], 1.36.
In the case of `CC(=O)OC[C@H]1O[C@@H]([S-])[C@H](OC(C)=O)[C@@H](OC(C)=O)[C@@H]1OC(C)=O.CCP(CC)CC.[Au+]` [Auranofin], the Euclidean distance in assay [1] worked out at 5.67; in assay [2], 4.89; in assay [3] it was 6.36; in assay [4] it was 6.74; in assay [5], 3.39; in assay [6], 5.08.
For `Cc1c(C(=O)N2CCOc3ccc(-c4ccc(N)nc4)cc3C2)ccc(S(C)(=O)=O)c1F`, the Euclidean distance was found to be 2.49 in assay [1]; 2.65 in assay [2]; 1.99 in assay [3]; 3.46 in assay [4]; 2.59 in assay [5]; 3.43 in assay [6].
Take `O=C(CCCCCCNC(=O)c1cnc(N(c2ccccc2)c2ccccc2Cl)nc1)NO` [Citarinostat (ACY-241)]: the Euclidean distance in assay [1] turned out to be 1.92; in assay [2], 2.05; in assay [3], 2.16; in assay [4] it was 3.07; in assay [5], 2.52; in assay [6], 1.75.
Take `CCCCCC(=O)O[C@]1(C(C)=O)CC[C@H]2[C@@H]3CCC4=CC(=O)CC[C@]4(C)[C@H]3CC[C@@]21C` [Hydroxyprogesterone caproate]: the Euclidean distance came to 0.774 in assay [1]; 1.41 in assay [2]; 2.27 in assay [3]; 1.18 in assay [4]; 0.603 in assay [5]; 0.921 in assay [6].
For the molecule `O=C1Nc2ccc(Cl)cc2[C@@](C#CC2CC2)(C(F)(F)F)O1` [Efavirenz], the Euclidean distance in assay [1] came out at 1.21; in assay [2] it was 1.3; in assay [3], 2.23; in assay [4] it was 1.28; in assay [5], 0.747; in assay [6], 1.1.
Consider `Cc1cccc(-c2[nH]c(CNc3ccccc3F)nc2-c2ccc3ncnn3c2)n1` [Vactosertib ?(TEW-7197)], for which the Euclidean distance in assay [1] worked out at 1.71; in assay [2], 1.61; in assay [3], 1.41; in assay [4] it was 1.83; in assay [5], 1.26; in assay [6], 1.5.
On to `CN(C)[C@@H](CCOc1cccc2ccccc12)c1ccccc1` [Dapoxetine HCl], for which the Euclidean distance in assay [1] worked out at 1.49; in assay [2] it was 0.787; in assay [3], 2.96; in assay [4] it was 1.26; in assay [5] it was 1.1; in assay [6], 1.26.
Turning to `CC(C)C[C@H](NC(=O)[C@H](CCc1ccccc1)NC(=O)CN1CCOCC1)C(=O)N[C@@H](Cc1ccccc1)C(=O)N[C@@H](CC(C)C)C(=O)[C@@]1(C)CO1` [Carfilzomib (PR-171)], the Euclidean distance in assay [1] worked out at 5.78; in assay [2], 4.54; in assay [3], 5.77; in assay [4], 0.729; in assay [5], 4.79; in assay [6], 5.41.
As for `CC(=O)OC1CC2CCC1(C)C2(C)C` (stereo unspecified) [Bornyl acetate], the Euclidean distance in assay [1] turned out to be 1.09; in assay [2], 0.894; in assay [3], 1.24; in assay [4] it was 1.11; in assay [5], 0.74; in assay [6] it was 1.29.
Take `CO/N=C(\C(=O)N[C@@H]1C(=O)N2C(C(=O)O)=CCS[C@H]12)c1csc(N)n1` [Ceftizoxime]: the Euclidean distance in assay [1] is 1.04; in assay [2], 1.74; in assay [3], 0.987; in assay [4], 1.24; in assay [5] it was 0.67; in assay [6], 1.56.
Consider `O=c1[nH]cnc2nc[nH]c12` [Hypoxanthine], for which the Euclidean distance stood at 1.19 in assay [1]; 1.2 in assay [2]; 1.16 in assay [3]; 1.66 in assay [4]; 0.856 in assay [5]; 2.43 in assay [6].
Consider `Cc1c(Cl)cccc1Nc1ncccc1C(=O)O` [Clonixin], for which the Euclidean distance in assay [1] came to 0.846; in assay [2] it was 1.1; in assay [3], 1.6; in assay [4], 1.11; in assay [5], 0.606; in assay [6], 0.98.
Turning to `Clc1ccc(C(c2ccccc2Cl)C(Cl)Cl)cc1` (stereo unspecified) [Mitotane], the Euclidean distance was found to be 0.994 in assay [1]; 0.919 in assay [2]; 1.27 in assay [3]; 1.79 in assay [4]; 1.84 in assay [5]; 1.45 in assay [6].
As to `N#Cc1cc(-c2n[nH]c(-c3ccncc3)n2)ccn1` [Topiroxostat], the Euclidean distance in assay [1] worked out at 1.19; in assay [2] it was 1.05; in assay [3], 1.49; in assay [4] it was 1.16; in assay [5], 0.521; in assay [6], 1.32.
Regarding `OC(CCN1CCCCC1)(c1ccccc1)C1CCCCC1` (stereo unspecified) [Trihexyphenidyl hydrochloride], the Euclidean distance in assay [1] amounted to 1.04; in assay [2], 1.1; in assay [3] it was 0.794; in assay [4], 0.849; in assay [5], 1.17; in assay [6] it was 2.16.
As for `O=C(Nc1cccc(C(F)(F)F)c1)Nc1cc(S(=O)(=O)NC2CC2)ccc1-c1ccsc1`, the Euclidean distance was 0.684 in assay [1]; 1.29 in assay [2]; 1.11 in assay [3]; 1.51 in assay [4]; 2.45 in assay [5]; 1.01 in assay [6].
With `C[C@@H]1C[C@H]2[C@@H]3CCC4=CC(=O)C=C[C@]4(C)[C@@]3(F)[C@@H](O)C[C@]2(C)[C@@]1(O)C(=O)COP(=O)(O)O` [Dexamethasone Sodium Phosphate], the Euclidean distance came out at 1.79 in assay [1]; 2.25 in assay [2]; 2.22 in assay [3]; 1.44 in assay [4]; 0.744 in assay [5]; 2.38 in assay [6].
